Measured values from PubChem BioAssay (NCATS).
Records with an inconclusive call do not appear. Entries that show only a call come without a potency. Activity calls are given as the source filed them. The call rests on the fitted dose curve; in most records, active means well fitted curve in the direction sought with a large enough effect; inconclusive means small, poorly fitted or top-dose-only effect, or another doubt; inactive means no such curve, though single readings can be large or run the other way.

Target: Hexokinase-4 (Homo sapiens) + Glucokinase regulatory protein (Homo sapiens) (UniProt P35557+Q14397)
Experiment: qHTS assay for inhibitors of recombinant human GCK-GKRP interaction: HTRF assay (AID 743207)
Conditions: recombinant GCK-GKRP HTRF binding, 60 min, with sorbitol-6-phosphate; series mostly up to 57.5 µM
Method in brief: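 Titration screening format: recombinant GST-GCK and FLAG-GKRP at 5 nM, S6P at 2 uM, labelled anti-tag antibodies, 60 min at RT, dual-wavelength HTRF readout.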
Potency means the concentration at half of the fitted maximal effect.

Chain of Hexokinase-4 (Homo sapiens) + Glucokinase regulatory protein (Homo sapiens) (P35557 whole entry, looked up): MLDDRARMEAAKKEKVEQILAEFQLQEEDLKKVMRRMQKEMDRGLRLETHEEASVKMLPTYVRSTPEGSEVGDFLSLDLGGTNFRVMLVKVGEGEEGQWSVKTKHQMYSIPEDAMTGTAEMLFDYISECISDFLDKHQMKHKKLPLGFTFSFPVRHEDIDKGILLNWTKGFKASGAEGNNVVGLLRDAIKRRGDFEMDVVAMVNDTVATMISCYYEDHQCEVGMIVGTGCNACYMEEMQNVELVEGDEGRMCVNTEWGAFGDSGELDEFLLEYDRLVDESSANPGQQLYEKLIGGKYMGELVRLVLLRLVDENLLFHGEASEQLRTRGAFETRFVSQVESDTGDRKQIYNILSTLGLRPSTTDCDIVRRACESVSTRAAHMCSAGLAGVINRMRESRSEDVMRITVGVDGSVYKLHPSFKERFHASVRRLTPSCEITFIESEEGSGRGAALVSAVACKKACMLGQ
Chain of Hexokinase-4 (Homo sapiens) + Glucokinase regulatory protein (Homo sapiens) (Q14397 whole entry, looked up): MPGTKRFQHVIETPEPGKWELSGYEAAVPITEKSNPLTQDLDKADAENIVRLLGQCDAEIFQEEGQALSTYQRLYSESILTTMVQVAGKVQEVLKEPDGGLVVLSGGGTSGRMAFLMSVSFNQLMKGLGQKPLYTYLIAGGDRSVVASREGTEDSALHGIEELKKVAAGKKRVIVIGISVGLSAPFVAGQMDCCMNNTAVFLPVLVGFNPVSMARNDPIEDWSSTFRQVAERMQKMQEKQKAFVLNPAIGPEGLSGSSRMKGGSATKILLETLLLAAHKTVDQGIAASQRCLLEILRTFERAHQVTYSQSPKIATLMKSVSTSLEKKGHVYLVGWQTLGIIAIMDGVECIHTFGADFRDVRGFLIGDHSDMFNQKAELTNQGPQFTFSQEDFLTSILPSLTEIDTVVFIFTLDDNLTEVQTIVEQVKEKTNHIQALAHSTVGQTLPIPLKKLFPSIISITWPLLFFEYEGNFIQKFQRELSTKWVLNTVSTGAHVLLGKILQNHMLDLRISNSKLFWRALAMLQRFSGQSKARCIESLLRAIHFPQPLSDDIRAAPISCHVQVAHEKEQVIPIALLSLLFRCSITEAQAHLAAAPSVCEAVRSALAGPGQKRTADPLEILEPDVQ

Q: For O=C(O)C1CCNCC1, which Potency is on record?
A: inactive

Q: Which Potency does the source give for Cc1cc2c(cc1Cl)N(C(=O)Nc1ccnc3ccccc13)CC2 here?
A: inactive

Q: For C=CCn1c(=O)c2c(nc(-c3ccc(S(=O)(=O)O)cc3)n2C)n(C)c1=O, which Potency is on record?
A: inactive

Q: Which Potency does the source give for O=c1cc(O)cc(/C=C/c2ccc(O)c(O)c2)o1 here?
A: inactive

Q: Which Potency does the source give for [Li+] here?
A: inactive

Q: Which Potency does the source give for N=C(N)c1ccccc1 here?
A: inactive

Q: With CC(=O)/C(C)=N/O as the compound, how does the Potency read?
A: inactive

Q: For NC/C=C\C(=O)O, which Potency is on record?
A: inactive

Q: For CC(=O)O[C@H]1Cc2ccccc2N(C(N)=O)c2ccccc21, which Potency is on record?
A: inactive

Q: Which Potency does the source give for CN1CCC2(CCN3CCc4c(oc5ccccc45)C3C2)N(C)C1=O (centres undefined) here?
A: inactive

Q: Which Potency does the source give for O=C(O)c1cccnc1C(=O)O here?
A: inactive

Q: With CCCCOc1cc(CC2CNC(=O)N2)ccc1OC (centres undefined) as the compound, how does the Potency read?
A: inactive

Q: For O=C(O)C1=CC(=C(c2ccc(O)c(C(=O)O)c2)c2ccc(O)c(C(=O)O)c2)C=CC1=O, which Potency is on record?
A: 2.51 µM (active)

Q: For c1ccc(C(NCc2cccnc2)(c2ccccc2)c2ccccc2)cc1, which Potency is on record?
A: inactive

Q: With CCN1C(=O)C=CC1=O as the compound, how does the Potency read?
A: inactive

Q: With C#CC(N)CCC(=O)O (centres undefined) as the compound, how does the Potency read?
A: inactive

Q: Which Potency does the source give for CC(=O)N[C@@H](Cc1c[nH]c2ccccc12)C(=O)OCc1cc(C(F)(F)F)cc(C(F)(F)F)c1 here?
A: inactive

Q: For NC(Cc1cccc(-c2ccccc2CP(=O)(O)O)c1)C(=O)O (centres undefined), which Potency is on record?
A: inactive

Q: Which Potency does the source give for CC(=O)O[C@H]1CC2(C)[C@@H](C[C@@H](O)[C@H]3[C@@]4(C)CC[C@@H](O)[C@@H](C)[C@@H]4CC[C@@]32C)C1=C(CCC=C(C)C)C(=O)O (some centres undefined) here?
A: inactive

Q: With COc1ccccc1N1CCN(CCCNc2c(C)c(=O)n(C)c(=O)n2C)CC1 as the compound, how does the Potency read?
A: inactive

Q: With N[C@H]1CONC1=O as the compound, how does the Potency read?
A: inactive

Q: Which Potency does the source give for COC(=O)C(C)(N)Cc1ccc(O)cc1 (centres undefined) here?
A: inactive

Q: Which Potency does the source give for Nc1ncnc2c1nc(Sc1ccc(Cl)cc1)n2[C@H]1OC2COP(=O)(O)O[C@@H]2C1O (some centres undefined) here?
A: inactive

Q: For CCN(CC)CCOC(=O)c1cc(Cl)c(N)cc1OC, which Potency is on record?
A: inactive

Q: Which Potency does the source give for OC[C@H]1NC[C@@H](O)[C@@H]1O here?
A: inactive

Q: Which Potency does the source give for COc1ccc(CCN(C)CCc2ccc(OC)c(OC)c2)cc1OC here?
A: inactive

Q: With CC(C)(CO)Cc1cc(C(C)(C)C)c(O)c(C(C)(C)C)c1 as the compound, how does the Potency read?
A: inactive

Q: For N[C@H](C(=O)O)[C@H](O)C(=O)O, which Potency is on record?
A: inactive

Q: Which Potency does the source give for NCCNS(=O)(=O)c1cccc2c(Cl)cccc12 here?
A: inactive

Q: For C[C@@]1(C2CCCC2)Cc2cc(OCC(=O)O)c(Cl)c(Cl)c2C1=O, which Potency is on record?
A: inactive

Q: For N#CC(C#N)=C(N)/C(C#N)=C/c1ccc(O)cc1, which Potency is on record?
A: inactive

Q: For CCCn1c(=O)c(C)cn2nc(N)nc12, which Potency is on record?
A: inactive

Q: Which Potency does the source give for NC(=O)c1cc[n+](CC2=C(C(=O)O)N3C(=O)[C@@H](NC(=O)[C@@H](c4ccccc4)S(=O)(=O)[O-])[C@H]3SC2)cc1 here?
A: inactive

Q: Which Potency does the source give for O=C(O)/C=C/c1cnc[nH]1 here?
A: inactive

Q: With CN(CC[C@@H](Oc1ccc(C(F)(F)F)cc1)c1ccccc1)CC(=O)O as the compound, how does the Potency read?
A: inactive

Q: With CN1CC(O)C(O)C(O)C1CO (centres undefined) as the compound, how does the Potency read?
A: inactive

Q: Which Potency does the source give for CCCCCC[C@@H]([C@@H](C)O)n1cnc2c(N)ncnc21 here?
A: inactive

Q: With Nn1nnc2ccccc21 as the compound, how does the Potency read?
A: inactive

Test system: not listed separately
Experiment: qHTS Assay for Identifying Gametocytocidal Compounds (AID 743244);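 on max response: actives lower the fluorescent signal which means gametocytes are killed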
Conditions: P. falciparum 3D7 stage III-V gametocytes, alamarBlue, 72 h; max response: stronger effect = lower value
Method in brief: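 Stage III–V gametocytes of P. falciparum 3D7 were seeded at 20,000 cells/well onto pre-dispensed compounds. After 72 h, 37 °C, 5% CO2, alamarBlue was added for another 24 h.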

Q: For O=C(O)C1CCNCC1, which max response is on record?
A: 10.6% (inactive)

Q: Which max response does the source give for Cc1cc2c(cc1Cl)N(C(=O)Nc1ccnc3ccccc13)CC2 here?
A: 6.93% (inactive)

Q: For C=CCn1c(=O)c2c(nc(-c3ccc(S(=O)(=O)O)cc3)n2C)n(C)c1=O, which max response is on record?
A: 2.53% (inactive)

Q: With [Li+] as the compound, how does the max response read?
A: 24.7% (inactive)

Q: For N=C(N)c1ccccc1, which max response is on record?
A: 17.2% (inactive)

Q: Which max response does the source give for CC(=O)/C(C)=N/O here?
A: -4.63% (inactive)

Q: For NC/C=C\C(=O)O, which max response is on record?
A: 7.58% (inactive)

Q: For CC(=O)O[C@H]1Cc2ccccc2N(C(N)=O)c2ccccc21, which max response is on record?
A: 18.2% (inactive)

Q: For CN1CCC2(CCN3CCc4c(oc5ccccc45)C3C2)N(C)C1=O (centres undefined), which max response is on record?
A: 28.4% (inactive)

Q: Which max response does the source give for O=C(O)c1cccnc1C(=O)O here?
A: 4.44% (inactive)

Q: For CCCCOc1cc(CC2CNC(=O)N2)ccc1OC (centres undefined), which max response is on record?
A: 22.4% (inactive)

Q: Which max response does the source give for O=C(O)C1=CC(=C(c2ccc(O)c(C(=O)O)c2)c2ccc(O)c(C(=O)O)c2)C=CC1=O here?
A: 21.2% (inactive)

Q: For c1ccc(C(NCc2cccnc2)(c2ccccc2)c2ccccc2)cc1, which max response is on record?
A: 16.7% (inactive)

Q: For CCN1C(=O)C=CC1=O, which max response is on record?
A: 14.2% (inactive)

Q: With CC(=O)N[C@@H](Cc1c[nH]c2ccccc12)C(=O)OCc1cc(C(F)(F)F)cc(C(F)(F)F)c1 as the compound, how does the max response read?
A: 12% (inactive)

Q: For NC(Cc1cccc(-c2ccccc2CP(=O)(O)O)c1)C(=O)O (centres undefined), which max response is on record?
A: 13.4% (inactive)

Q: For CC(=O)O[C@H]1CC2(C)[C@@H](C[C@@H](O)[C@H]3[C@@]4(C)CC[C@@H](O)[C@@H](C)[C@@H]4CC[C@@]32C)C1=C(CCC=C(C)C)C(=O)O (some centres undefined), which max response is on record?
A: 12.4% (inactive)

Q: With COc1ccccc1N1CCN(CCCNc2c(C)c(=O)n(C)c(=O)n2C)CC1 as the compound, how does the max response read?
A: -1.96% (inactive)

Q: For N[C@H]1CONC1=O, which max response is on record?
A: 7.19% (inactive)

Q: Which max response does the source give for COC(=O)C(C)(N)Cc1ccc(O)cc1 (centres undefined) here?
A: 7.17% (inactive)

Q: Which max response does the source give for Nc1ncnc2c1nc(Sc1ccc(Cl)cc1)n2[C@H]1OC2COP(=O)(O)O[C@@H]2C1O (some centres undefined) here?
A: 39.2% (inactive)

Q: Which max response does the source give for CCN(CC)CCOC(=O)c1cc(Cl)c(N)cc1OC here?
A: 40.4% (inactive)

Q: Which max response does the source give for OC[C@H]1NC[C@@H](O)[C@@H]1O here?
A: 20.9% (inactive)

Q: Which max response does the source give for COc1ccc(CCN(C)CCc2ccc(OC)c(OC)c2)cc1OC here?
A: 12.4% (inactive)

Q: With CC(C)(CO)Cc1cc(C(C)(C)C)c(O)c(C(C)(C)C)c1 as the compound, how does the max response read?
A: 9.64% (inactive)

Q: With N[C@H](C(=O)O)[C@H](O)C(=O)O as the compound, how does the max response read?
A: 13.2% (inactive)

Q: With NCCNS(=O)(=O)c1cccc2c(Cl)cccc12 as the compound, how does the Potency read?
A: 3.16 µM (active)

Q: Which max response does the source give for C[C@@]1(C2CCCC2)Cc2cc(OCC(=O)O)c(Cl)c(Cl)c2C1=O here?
A: 33.9% (inactive)

Q: Which max response does the source give for N#CC(C#N)=C(N)/C(C#N)=C/c1ccc(O)cc1 here?
A: 11.4% (inactive)

Q: For CCCn1c(=O)c(C)cn2nc(N)nc12, which max response is on record?
A: -2.34% (inactive)

Q: With NC(=O)c1cc[n+](CC2=C(C(=O)O)N3C(=O)[C@@H](NC(=O)[C@@H](c4ccccc4)S(=O)(=O)[O-])[C@H]3SC2)cc1 as the compound, how does the max response read?
A: 7.28% (inactive)

Q: With O=C(O)/C=C/c1cnc[nH]1 as the compound, how does the max response read?
A: 8.66% (inactive)

Q: With CN(CC[C@@H](Oc1ccc(C(F)(F)F)cc1)c1ccccc1)CC(=O)O as the compound, how does the max response read?
A: 25.4% (inactive)

Q: Which max response does the source give for CN1CC(O)C(O)C(O)C1CO (centres undefined) here?
A: 11.6% (inactive)

Q: Which max response does the source give for CCCCCC[C@@H]([C@@H](C)O)n1cnc2c(N)ncnc21 here?
A: 12% (inactive)

Q: With Nn1nnc2ccccc21 as the compound, how does the max response read?
A: 16.9% (inactive)
